Source: ChEMBL document CHEMBL4513141, “CO-ADD screening of NIH (USA) - Clinical Collection” (2021)
Potency and affinity values are given separately.

system: Klebsiella pneumoniae; conditions: Concentration 20 uM; ASSAY_TEST Inhibition of Bacterial Growth; detection method Absorption (OD600); MEDIA CAMHB; plate type 384well; NBS; CORNING #3640; time 18 hr

First: CC(C)[N+](C)(CCOC(=O)C1c2ccccc2Oc2ccccc21)C(C)C.[Br-] [PROPANTHELINE BROMIDE]
Second: CNCC[C@@H](Oc1ccccc1C)c1ccccc1.Cl [ATOMOXETINE HYDROCHLORIDE]
The Inhibition of the first is higher: 18.08% for the first, 2.35% for the second.

Going from CCC(C)(C)C(=O)O[C@H]1C[C@@H](C)C=C2C=C[C@H](C)[C@H](CC[C@@H]3C[C@@H](O)CC(=O)O3)[C@H]21 [SIMVASTATIN] to CC1(C)O[C@@H]2C[C@H]3[C@@H]4C[C@H](F)C5=CC(=O)C=C[C@]5(C)[C@@]4(F)[C@@H](O)C[C@]3(C)[C@]2(C(=O)CO)O1 [FLUOCINOLONE ACETONIDE], the Inhibition rises from -2.13% to -0.92%.

Going from Cc1nccn1CC1CCc2c(c3ccccc3n2C)C1=O (stereo unspecified) [ONDANSETRON] to CN1CCCC(n2nc(Cc3ccc(Cl)cc3)c3ccccc3c2=O)CC1.Cl (stereo unspecified) [AZELASTINE HYDROCHLORIDE], the Inhibition falls from 11.11% to -1%.

Compared with COC(=O)C1=C(C)NC(C)=C(C(=O)OC(C)C)C1c1cccc2nonc12 (stereo unspecified) [ISRADIPINE], COC(=O)C1=C(C)NC(C)=C(C(=O)OCC(C)C)C1c1ccccc1[N+](=O)[O-] (stereo unspecified) [NISOLDIPINE] is higher in Inhibition: 7.21% for the first, 25.81% for the second.

Compared with Nc1ccn([C@H]2CC[C@@H](CO)O2)c(=O)n1 [ZALCITABINE], O=c1cnn([C@@H]2O[C@H](CO)[C@@H](O)[C@H]2O)c(=O)[nH]1 [6-AZAURIDINE] is lower in Inhibition: 8% for the first, 4.69% for the second.

First: Nc1ncnc2c1ncn2[C@@H]1O[C@H](CO)[C@@H](O)[C@@H]1O [VIDARABINE]
Second: Nc1nc(O)c2ncn(CCC(CO)CO)c2n1 [PENCICLOVIR]
The Inhibition of the first is lower: 13.1% for the first, 17.55% for the second.

First: COc1ccccc1OCC(O)COC(N)=O (stereo unspecified) [METHOCARBAMOL]
Second: CCCC(=O)Nc1ccc(OCC(O)CNC(C)C)c(C(C)=O)c1.Cl (stereo unspecified) [ACEBUTOLOL HYDROCHLORIDE]
The Inhibition of the first is lower: 10.57% for the first, 19.26% for the second.

Going from CCCc1cc(=O)[nH]c(=S)[nH]1 [PROPYLTHIOURACIL] to NS(=O)(=O)c1cc2c(cc1Cl)NCNS2(=O)=O [HYDROCHLOROTHIAZIDE], the Inhibition falls from 16.2% to 14.61%.

First: O=C1c2c(O)cc(O)cc2O[C@H](c2ccc(O)c(O)c2)[C@@H]1O
Second: NC(Cc1cc(I)c(Oc2ccc(O)c(I)c2)c(I)c1)C(=O)O (stereo unspecified) [RATHYRONINE]
The Inhibition of the first is lower: 9.75% for the first, 9.96% for the second.

Compared with CCOC(=O)C1(CCCCCCOc2ccc(Cl)cc2)CO1 (stereo not drawn) [rac-ETOMOXIR], O=C(O)COCCN1CCN(C(c2ccccc2)c2ccc(Cl)cc2)CC1 (stereo unspecified) [CETIRIZINE] is lower in Inhibition: 8.69% for the first, -1.38% for the second.

Compared with CN[C@@H]1[C@H](O)[C@H](NC)[C@H]2O[C@@]3(O)C(=O)C[C@@H](C)O[C@H]3O[C@@H]2[C@H]1O.Cl.Cl.Cl.O.O.O, COc1ccc(-c2oc3c(CC=C(C)C)c(O[C@@H]4O[C@H](CO)[C@@H](O)[C@H](O)[C@H]4O)cc(O)c3c(=O)c2O[C@@H]2O[C@@H](C)[C@H](O)[C@@H](O)[C@H]2O)cc1 [ICARIIN] is lower in Inhibition: 37.26% for the first, 1.41% for the second.

Compared with CC(CCCCC(=O)Nc1ccc(C(F)(F)F)cc1)NCCc1c[nH]cn1.O=C(O)/C=C\C(=O)O.O=C(O)/C=C\C(=O)O (stereo unspecified), CCCc1nc(C)c2c(O)nc(-c3cc(S(=O)(=O)N4CCN(CC)CC4)ccc3OCC)nn12.O=C(O)CC(O)(CC(=O)O)C(=O)O is higher in Inhibition: 6.44% for the first, 10.86% for the second.

Compared with CN(C)CCCN1c2ccccc2CCc2ccccc21.Cl [IMIPRAMINE HYDROCHLORIDE], O=c1c(-c2ccccc2)c1-c1ccccc1 [DIPHENCYPRONE] is lower in Inhibition: 11.14% for the first, -5.06% for the second.

Going from Cc1cccc(Nc2ccccc2C(=O)O)c1C [MEFENAMIC ACID] to O=C(CCCN1CC=C(n2c(=O)[nH]c3ccccc32)CC1)c1ccc(F)cc1 [DROPERIDOL], the Inhibition falls from 12.13% to 9.88%.

Going from CC1(C)C[C@@H]1C(=O)N/C(=C\CCCCSC[C@H](N)C(=O)O)C(=O)[O-].[Na+] [CILASTATIN SODIUM] to CCC(CO)NCCNC(CC)CO (stereo unspecified), the Inhibition rises from -2.84% to 10.98%.

CC[C@]1(O)C[C@@H]2CN(CCc3c([nH]c4ccccc34)[C@@](C(=O)OC)(c3cc4c(cc3OC)N(C=O)[C@H]3[C@@](O)(C(=O)OC)[C@H](OC(C)=O)[C@]5(CC)C=CCN6CC[C@]43[C@@H]65)C2)C1.O=S(=O)(O)O gave an Inhibition of 3.74%.
